Tested on: Plasmodium falciparum
Experiment: GSK_TCMDC: Inhibition of Plasmodium falciparum 3D7 in whole red blood cells, using parasite LDH activity as an index of growth. Test compounds present at 2uM
Assay type: functional

SMILES	Inhibition [%]
O=C(Nc1ccc(Br)cc1)N1CCC(n2c(-c3ccccc3)nc3cccnc32)CC1	90
CC(C)CCN1CCCN(Cc2ccc(C(=O)NCc3ccc(Cl)cc3)cc2)CC1.O=C(O)C(F)(F)F	84
Cc1nc(N)nc(N)c1-c1ccc(Cl)cc1	96
CCCCNc1c(CC)c(C)c(C#N)c2nc3ccccc3n12	100
COc1cc(NC(=O)N2CCc3ccc(OCCC4CCCN4C)cc32)cc(C(F)(F)F)c1.O=C(O)C(F)(F)F (stereo not given)	100
CCOCn1c(-c2ccccc2)cc2c3c(N)nc(N)nc3ccc21	91
Cl.Nc1ccc(-c2cc(Cl)cc(Cl)c2)cc1-c1cc2ccccc2[nH]1	100
O=c1cc(NCCCNCc2cc(C(F)(F)F)ccc2F)[nH]c2ccccc12	94
CC1CCC(C[C@@H](C(=O)N[C@H](C(=O)Nc2nccs2)[C@@H](C)O)[C@H](CCC(F)(F)F)N(O)C=O)CC1 (stereo not given in full)	95
Cc1ccc(C(=O)N2CCN(Cc3nccs3)CC2)cc1	86
COc1ccc(CN(C)Cc2cc(C(C)C)c(C)cc2O)cc1F	98
Cc1c(C(=O)Nc2cc(Sc3ccc(F)cc3)cc([N+](=O)[O-])c2)sc2ncn(Cc3cccc(F)c3)c(=O)c12	100
CN(C)CCCn1cncc1-c1ccc2ncnc(Nc3ccc(OCc4ccccc4)cc3)c2c1	100
Cc1ccc(C)c(NC(=O)Nc2ccc(Nc3nc(C)cc(N4CCOCC4)n3)cc2)c1	98
Cc1n[nH]c2cc(Nc3ccnc(Nc4cccc(CN5CCOCC5)c4)n3)ccc12	83
CC(C)CN(C)c1ncnc2c1nc(-c1cncc(C#N)c1)n2CCNCc1ccccc1.O=C(O)C(F)(F)F	86
Cc1nc(-c2cccc(Nc3nccc(NCC(O)c4ccccc4C)n3)c2)cs1 (stereo not given)	92
CN1CCN(CCCN(Cc2cccc(-c3ccc(CNC4CCCC4)cc3)c2)C(=O)/C=C/c2ccccc2)CC1.O=C(O)C(F)(F)F	98
CC(C)c1cccc(OCC2CCN(c3ncc(C(=O)NC4CC4)cc3Cl)CC2)c1	94
Cc1cnc(Nc2cccc(CCN3CCOCC3)c2)nc1NC(C)C.Cl	97
CN1CCC(N(Cc2ccc(-c3cnc(NCc4ccccc4)nc3)cc2)S(=O)(=O)c2ccccc2)CC1.O=C(O)C(F)(F)F	100
Oc1ccc(-c2cncc(NCc3ccc(F)c(F)c3)c2)cc1	95
CCOc1ccc(C(C)NC(=O)Cc2ccccc2F)cc1OCC (stereo not given)	96
COc1cc(OC)c(NC(=O)C2c3ccccc3C(=O)N(CC(C)C)C2c2cccs2)cc1Cl (stereo not given)	100
C=CCn1c(SCc2c(C)noc2C)nc2scc(-c3cccs3)c2c1=O	88

Tested on: Plasmodium falciparum
Experiment: GSK_TCMDC: Inhibition of Plasmodium falciparum Dd2 in whole red blood cells, using parasite LDH activity as an index of growth. Test compounds present at 2uM
Assay type: functional

SMILES	Inhibition [%]
Fc1cc(Cl)ccc1Nc1ccnc2cc(-c3ccc(CNCCN4CCOCC4)o3)ccc12	100
COc1ccc2nccc([C@@H](O)CN3CCC(NCc4nc5c(cc4Cl)OCC(=O)N5)C(F)C3)c2c1.Cl (stereo not given in full)	29
O=C(Nc1cc(C(F)(F)F)ccc1N1CCOCC1)C(Cl)(Cl)Cl	100
CCc1ccc2c(c1O)CCN(C)C2Cc1ccccc1Cl.Cl (stereo not given)	99
O=C(O)C(F)(F)F.O=S(=O)(NCCN1CCCC1)c1ccc(-c2ccc(CNCc3ccc(F)cc3)cc2)s1	44
CC(CC(=O)NCC1(c2ccc(F)cc2Cl)CCOCC1)C(=O)c1ccc(Cl)cc1 (stereo not given)	91
CCc1c(C)c(C#N)c2nc3ccccc3n2c1NCc1ccco1	90
Br.N=c1sc2ccccc2n1CC(O)c1ccc(Cl)c(Cl)c1 (stereo not given)	74
COc1ccc(-c2cnc3ccc(NCc4ccc(S(N)(=O)=O)cc4)nn23)cn1	98
CN1CCN(c2ccnc3ccc(NC(=O)Cc4cccc(Cl)c4Cl)cc23)CC1	64
Cc1ccccc1C1CCN(C2CCC(NC(=O)/C=C/c3ccc(C#N)cc3)CC2)CC1 (stereo not given)	13
Nc1nc(N)c2c(ccc3c2ccn3CCCF)n1	0
CC(C)(Oc1c(C2CCN(CCCCNC(=O)c3ccc(-c4ccc(Cl)cc4)cc3)CC2)ccc2c1CCCC2)C(N)=O	5
CCN(CC)CCn1c2ccccc2c2ccc(C(=O)Nc3ccc4sc(C)nc4c3)cc21.Cl	26
Cc1nnc(NC(=O)c2cn(-c3ccccc3)nc2-c2ccccc2C)o1	87
O=C(Nc1ccc(Br)cc1)N1CCC(n2c(-c3ccccc3)nc3cccnc32)CC1	86
CC(C)CCN1CCCN(Cc2ccc(C(=O)NCc3ccc(Cl)cc3)cc2)CC1.O=C(O)C(F)(F)F	0
Cc1nc(N)nc(N)c1-c1ccc(Cl)cc1	0
CCCCNc1c(CC)c(C)c(C#N)c2nc3ccccc3n12	100
COc1cc(NC(=O)N2CCc3ccc(OCCC4CCCN4C)cc32)cc(C(F)(F)F)c1.O=C(O)C(F)(F)F (stereo not given)	42

SMILES	Inhibition [%]
CCOCn1c(-c2ccccc2)cc2c3c(N)nc(N)nc3ccc21	66
Cl.Nc1ccc(-c2cc(Cl)cc(Cl)c2)cc1-c1cc2ccccc2[nH]1	97
O=c1cc(NCCCNCc2cc(C(F)(F)F)ccc2F)[nH]c2ccccc12	43
CC1CCC(C[C@@H](C(=O)N[C@H](C(=O)Nc2nccs2)[C@@H](C)O)[C@H](CCC(F)(F)F)N(O)C=O)CC1 (stereo not given in full)	94
Cc1ccc(C(=O)N2CCN(Cc3nccs3)CC2)cc1	0
COc1ccc(CN(C)Cc2cc(C(C)C)c(C)cc2O)cc1F	98
Cc1c(C(=O)Nc2cc(Sc3ccc(F)cc3)cc([N+](=O)[O-])c2)sc2ncn(Cc3cccc(F)c3)c(=O)c12	53
CN(C)CCCn1cncc1-c1ccc2ncnc(Nc3ccc(OCc4ccccc4)cc3)c2c1	100
Cc1ccc(C)c(NC(=O)Nc2ccc(Nc3nc(C)cc(N4CCOCC4)n3)cc2)c1	48
Cc1n[nH]c2cc(Nc3ccnc(Nc4cccc(CN5CCOCC5)c4)n3)ccc12	0
CC(C)CN(C)c1ncnc2c1nc(-c1cncc(C#N)c1)n2CCNCc1ccccc1.O=C(O)C(F)(F)F	2
Cc1nc(-c2cccc(Nc3nccc(NCC(O)c4ccccc4C)n3)c2)cs1 (stereo not given)	14
CN1CCN(CCCN(Cc2cccc(-c3ccc(CNC4CCCC4)cc3)c2)C(=O)/C=C/c2ccccc2)CC1.O=C(O)C(F)(F)F	96
CC(C)c1cccc(OCC2CCN(c3ncc(C(=O)NC4CC4)cc3Cl)CC2)c1	95
Cc1cnc(Nc2cccc(CCN3CCOCC3)c2)nc1NC(C)C.Cl	76
CN1CCC(N(Cc2ccc(-c3cnc(NCc4ccccc4)nc3)cc2)S(=O)(=O)c2ccccc2)CC1.O=C(O)C(F)(F)F	10
Oc1ccc(-c2cncc(NCc3ccc(F)c(F)c3)c2)cc1	80
CCOc1ccc(C(C)NC(=O)Cc2ccccc2F)cc1OCC (stereo not given)	44
COc1cc(OC)c(NC(=O)C2c3ccccc3C(=O)N(CC(C)C)C2c2cccs2)cc1Cl (stereo not given)	100
C=CCn1c(SCc2c(C)noc2C)nc2scc(-c3cccs3)c2c1=O	34

Source: ChEMBL document CHEMBL1157539, “Thousands of chemical starting points for antimalarial lead identification” (Nature, 2010)
